Assay results from PubChem BioAssay (Tox21).
Values without a mark were called inactive. Active and inactive are the calls of the source. Calls come from the whole dose curve.

Each compound was assayed against Gonadotropin-releasing hormone receptor (Homo sapiens) (UniProt P30968) (assay: Human gonadotropin-releasing hormone receptor (GnRHR) small molecule agonists, calcium flux assay in GnRHR-HEK293 cells (AID 1920063; note: nearly all actives have a fitted effect of over 35% in size)). Settings: calcium flux fluorescence, agonist mode; series mostly up to 57.6 µM; activity change: at the top concentration.
From the text: National Center for Advancing Translational Sciences [NCATS]
Division of Preclinical Innovation [DPI]
U.S. Environmental Protection Agency [EPA]
National Institutes of Environmental Health Sciences [NIEHS]
National Toxicology Program [NTP]
U.S. Food and Drug Administration [FDA]
Gonadotropin-releasing hormone receptor (GnRHR) is a G-protein-coupled receptor (GPCR) and acts (through phospholipase C) to increase intracellular inositol trisphosphate and then release intracellular calcium stores. Cell-based GnRHR-Hek293 calcium influx assay is using HEK293 cells that have been genetically engineered to express the human GnRHR, which activity can be measured by calcium signaling. A compound/drug can activate (agonist) GnRHR that can be monitored by levels of intracellular calcium.
GnRHR-HEK293 cells developed by Codex Corp contain human GnRHR reporter gene, which was stably integrated into HEK 293 cells. The compound activation can be detected by fluorescence intensity via calcium flux assay. This cell line has been used to screen the Tox21 10K compound library to identify GnRHR agonists.
GnRHR-Hek293 cells were dispensed at 1500cells/4uL/well in 1536-well black wall/clear bottom plates using a multidrop dispenser. After the assay plates were incubated at a 37 C/5% CO2 incubator for 18 hours, 4 uL of Calcium Dye Solution was added to each well. The plates were incubated at 37 C for 1 hour. For agonist mode, 23 nL of compounds dissolved in DMSO, positive controls or DMSO only was transferred to the assay plate by a pin tool station. The fluorescence intensity in the plates was measured using FDSS 7000EX kinetic plate reader with a filter set of Ex/Em=480/540 for 3 min at 1 sec intervals. Each test compound was measured at 15 concentrations and in triplicates.
% is set by controls: 0 for no effect and ±100 for the full control effect; potency is the fitted concentration of half-maximal effect.

Chain of Gonadotropin-releasing hormone receptor (Homo sapiens) (P30968 whole entry, looked up): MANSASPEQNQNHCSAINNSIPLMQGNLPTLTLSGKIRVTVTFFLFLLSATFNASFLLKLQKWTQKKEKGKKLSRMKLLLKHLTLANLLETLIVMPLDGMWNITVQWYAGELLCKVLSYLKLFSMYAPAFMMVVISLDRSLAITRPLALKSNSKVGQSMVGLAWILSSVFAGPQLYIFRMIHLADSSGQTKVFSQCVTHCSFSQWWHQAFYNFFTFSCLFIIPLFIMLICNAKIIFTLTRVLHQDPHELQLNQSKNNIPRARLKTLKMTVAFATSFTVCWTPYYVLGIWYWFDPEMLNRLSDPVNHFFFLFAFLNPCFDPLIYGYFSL

Compound | activity change | Potency
COc1ccc(-c2cc(C(F)F)nn2-c2ccc(S(N)(=O)=O)cc2)cc1F | -0.215% [at 26.4 µM, active compounds read high] | –
Cc1ccccc1N1C(=O)c2cc(S(N)(=O)=O)c(Cl)cc2NC1C (stereo not given) | 0.0563% [at 26.4 µM, active compounds read high] | –
CCC(C(=O)O)c1ccc(N2Cc3ccccc3C2=O)cc1 (stereo not given) | -0.163% [at 26.4 µM, active compounds read high] | –
CC(C)Oc1ccccc1O | -0.314% | –
C/C=C/C(=O)OCC(C)C | -0.912% | –
O=S1OCCO1 | -1.34% | –
CCCCCN(CCCCC)C(=O)C(CCC(=O)O)NC(=O)c1ccc(Cl)c(Cl)c1 (stereo not given) | 14.6% [at 26.4 µM, active compounds read high] | –
Cc1ccc(CCn2c3c(c4cc(Cl)ccc42)CN(C)CC3)cn1 | 2.72% [at 26.4 µM, active compounds read high] | –
CCCC(=O)OCCC(C)C | -0.275% | –
C=CCCCC | -1.25% | –
CC(C)(C)c1cc(CCC(=O)NN)cc(C(C)(C)C)c1O | 7.93% | –
N[C@H](C(=O)O)[C@@H](O)c1ccc(O)c(O)c1 | 1.27% [at 26.4 µM, active compounds read high] | –
CC(C)=NNC(N)=S | -0.45% | –
CCCC1CCC(=O)O1 (stereo not given) | -1.85% | –
N#Cc1ccc(CC(=O)c2cccc(C(F)(F)F)c2)cc1 | -0.803% | –
CCC(=O)Nc1ccc(O)cc1 | -0.931% [at 26.4 µM, active compounds read high] | –
CC(COc1ccccc1)NC(C)C(O)c1ccc(O)cc1 (stereo not given) | -0.936% [at 26.4 µM, active compounds read high] | –
C/C=C/C(=O)CC | 1.75% [at 11.8 µM, active compounds read high] | –
FC(F)OC(Cl)C(F)(F)F (stereo not given) | -0.0746% | –
CC(=O)O[C@H]1CC[C@@]2(C)C(=CC[C@@H]3[C@@H]2CC[C@]2(C)C(C(C)=O)=CC[C@@H]32)C1 | -1.77% [at 26.4 µM, active compounds read high] | –

Compound | activity change | Potency
CCCCCCCCCCCCCC(=O)OCC | 2.22% | –
CC(=O)OC1CCCCC1 | 2.08% | –
C=CC(=O)OCCCl | -0.0419% | –
CC(C)(C)c1cc(CCC(=O)NCCCCCCNC(=O)CCc2cc(C(C)(C)C)c(O)c(C(C)(C)C)c2)cc(C(C)(C)C)c1O | -0.0506% | –
O=C(Nc1cccc2c(=O)cc(-c3nn[nH]n3)oc12)c1ccc(OCCCCc2ccccc2)cc1 | 0.435% [at 26.4 µM, active compounds read high] | –
Cc1[nH]c(=O)c(C#N)cc1-c1ccc2nccn2c1 | 2.34% [at 26.4 µM, active compounds read high] | –
CCCCCCC(CO)CCCC (stereo not given) | -0.312% | –
O=c1c(-c2ccccc2)c1-c1ccccc1 | 0.0073% [at 26.4 µM, active compounds read high] | –
OC1(c2ccccc2)CCNCC1 | -1.36% [at 26.4 µM, active compounds read high] | –
Cc1ccc(C(=O)Oc2ccc(C(O)CNC(C)(C)C)cc2OC(=O)c2ccc(C)cc2)cc1 (stereo not given) | – | 53.5 nM (active)
CCC(=O)O[C@]1(C(=O)SCF)[C@H](C)C[C@H]2[C@@H]3C[C@H](F)C4=CC(=O)C=C[C@]4(C)[C@@]3(F)[C@@H](O)C[C@@]21C | 4.08% [at 26.4 µM, active compounds read high] | –
Cc1cnc(NS(=O)(=O)c2ccc(N)cc2)nc1 | -0.146% [at 26.4 µM, active compounds read high] | –
C=CCNc1nc(NCC=C)nc(N2CCN(C(c3ccc(F)cc3)c3ccc(F)cc3)CC2)n1 | 0.971% [at 26.4 µM, active compounds read high] | –
COCCOC(=O)C1=C(C)NC(C)=C(C(=O)OC/C=C/c2ccccc2)C1c1cccc([N+](=O)[O-])c1 (stereo not given) | -0.08% [at 26.4 µM, active compounds read high] | –
CCOC(=O)[C@H](O)[C@@H](O)C(=O)OCC | -0.501% | –
O=C(OCCN1CCOCC1)c1cccnc1Nc1cccc(C(F)(F)F)c1 | -0.0026% [at 26.4 µM, active compounds read high] | –
C[C@@H](CN1CC(=O)NC(=O)C1)N1CC(=O)NC(=O)C1 | -0.0825% [at 26.4 µM, active compounds read high] | –
CCCCC(CC)CN1C(=O)C2C3C=CC(C3)C2C1=O (stereo not given) | 11.7% | –
CO[C@H]1O[C@H](CO)[C@@H](O)[C@H](O)[C@H]1O | 1.58% | –
O=c1[nH]c(=O)c2[nH]c(=O)[nH]c2[nH]1 | -0.425% [at 5.22 µM, active compounds read high] | –
